# Experimental data from the supplement of paper PMC4022240.
# ± gives the standard deviation.
# T1: HaloTag-ATRX ADD domain (163-292)
# T1 chain: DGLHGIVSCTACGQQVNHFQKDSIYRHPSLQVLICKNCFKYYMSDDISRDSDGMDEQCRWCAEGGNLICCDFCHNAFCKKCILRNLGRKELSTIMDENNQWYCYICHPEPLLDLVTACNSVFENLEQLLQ
# Columns and labels:
# Assay in all cases: peptide microarray binding signal (635 nm), min-max normalized on array (fraction of array maximum); higher = stronger binding
# Settings in all cases: peptide region: H3 1-13
# [1] = target: T1, HaloTag-ATRX ADD domain (163-292)
# Description: (§1)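 Histone 13-mer peptides were synthesized as cellulose conjugates with a C-terminal 20-atom PEG linker and printed in triplicate on nitrocellulose. The sequence given is the unmodified backbone; PTMs (Kme1/2/3, Kac, Sph/Tph, Rme/Rme2a/Rme2s, Rcit) are listed in the label and the 'peptide modifications' condition. Slides were probed at 4 °C for 1 h with biotin-labelled (HQ)5-HaloTag reader fusions (ATRX-ADD, ING2-PHD) then streptavidin-Alexa647, or with rabbit histone antibodies then anti-rabbit Alexa647. The mean 635 nm signal of the triplicate spots was scaled 0-1 between the lowest and highest values on each array.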
# [2] = target: HaloTag-ING2 PHD (mouse Ing2 200-280)
# Description: as §1
# [3] = target: anti-H3K4me3 antibody ab8580
# Description: as §1
# [4] = target: anti-H3K9me3 antibody ab8898
# Description: as §1
# [5] = peptide modifications: H3R8me2a H3K9me2, binder concentration: 1:2,000 dilution
# [6] = peptide modifications: H3R8me2a H3K9me2, binder concentration: 1:10,000 dilution
# [7] = peptide modifications: H3R8me2a, binder concentration: 1:2,000 dilution
# [8] = peptide modifications: H3R8me2a, binder concentration: 1:10,000 dilution
# [9] = peptide modifications: H3R8me1 H3K9me2, binder concentration: 1:2,000 dilution
# [10] = peptide modifications: H3R8me1 H3K9me2, binder concentration: 1:10,000 dilution
# [11] = peptide modifications: H3R8me2s H3K9ac, binder concentration: 1:2,000 dilution
# [12] = peptide modifications: H3R8cit H3K9me3, binder concentration: 1:2,000 dilution
# [13] = peptide modifications: H3R8cit H3K9me3, binder concentration: 1:10,000 dilution
binder,measurement,setting,value
ARTKQTARKSTGG [H3 1-13 A R T K Q T A Rme2a Kme2 S T G G],peptide microarray binding signal,"[1]; peptide modifications: H3R8me2a H3K9me2, binder concentration: 50 nM",0.0425 ± 0.0031
same,peptide microarray binding signal,"[1]; peptide modifications: H3R8me2a H3K9me2, binder concentration: 500 nM",0.0913 ± 0.0063
same,peptide microarray binding signal,"[2]; peptide modifications: H3R8me2a H3K9me2, binder concentration: 10 nM",0.044 ± 0.0014
same,peptide microarray binding signal,"[2]; peptide modifications: H3R8me2a H3K9me2, binder concentration: 100 nM",0.06 ± 0.0041
same,peptide microarray binding signal,[3]; [5],0.00357 ± 0.00013
same,peptide microarray binding signal,[3]; [6],0.00314 ± 4.6e-05
same,peptide microarray binding signal,[4]; [5],0.00355 ± 0.00032
same,peptide microarray binding signal,[4]; [6],0.00334 ± 0.00031
ARTKQTARKSTGG [H3 1-13 A R T K Q T A Rme2a K S T G G],peptide microarray binding signal,"[1]; peptide modifications: H3R8me2a, binder concentration: 50 nM",0.00959 ± 0.00045
same,peptide microarray binding signal,"[1]; peptide modifications: H3R8me2a, binder concentration: 500 nM",0.0248 ± 0.0019
same,peptide microarray binding signal,"[2]; peptide modifications: H3R8me2a, binder concentration: 10 nM",0.00812 ± 0.00091
same,peptide microarray binding signal,"[2]; peptide modifications: H3R8me2a, binder concentration: 100 nM",0.0181 ± 0.0056
same,peptide microarray binding signal,[3]; [7],0.00191 ± 0.00018
same,peptide microarray binding signal,[3]; [8],0.000799 ± 2.2e-05
same,peptide microarray binding signal,[4]; [7],0.000951 ± 7e-05
same,peptide microarray binding signal,[4]; [8],0.000634 ± 1.2e-05
ARTKQTARKSTGG [H3 1-13 A R T K Q T A Rme Kme2 S T G G],peptide microarray binding signal,"[1]; peptide modifications: H3R8me1 H3K9me2, binder concentration: 50 nM",0.0149 ± 0.00099
same,peptide microarray binding signal,"[1]; peptide modifications: H3R8me1 H3K9me2, binder concentration: 500 nM",0.0405 ± 0.00097
same,peptide microarray binding signal,"[2]; peptide modifications: H3R8me1 H3K9me2, binder concentration: 10 nM",0.0115 ± 0.00013
same,peptide microarray binding signal,"[2]; peptide modifications: H3R8me1 H3K9me2, binder concentration: 100 nM",0.0224 ± 0.00044
same,peptide microarray binding signal,[3]; [9],0.00179 ± 7.7e-05
same,peptide microarray binding signal,[3]; [10],0.00108 ± 5.7e-05
same,peptide microarray binding signal,[4]; [9],0.00208 ± 0.00038
same,peptide microarray binding signal,[4]; [10],0.0019 ± 6.5e-05
ARTKQTARKSTGG [H3 1-13 A R T K Q T A Rme2s Kac S T G G],peptide microarray binding signal,"[1]; peptide modifications: H3R8me2s H3K9ac, binder concentration: 500 nM",0.0059 ± 0.0002
same,peptide microarray binding signal,"[2]; peptide modifications: H3R8me2s H3K9ac, binder concentration: 100 nM",0.00574 ± 0.00031
same,peptide microarray binding signal,[3]; [11],0.00142 ± 6.5e-05
same,peptide microarray binding signal,[4]; [11],0.00243 ± 0.00046
ARTKQTARKSTGG [H3 1-13 A R T K Q T A Rcit Kme3 S T G G],peptide microarray binding signal,"[1]; peptide modifications: H3R8cit H3K9me3, binder concentration: 50 nM",0.325 ± 0.047
same,peptide microarray binding signal,"[1]; peptide modifications: H3R8cit H3K9me3, binder concentration: 500 nM",0.387 ± 0.024
same,peptide microarray binding signal,"[2]; peptide modifications: H3R8cit H3K9me3, binder concentration: 10 nM",0.0423 ± 0.0029
same,peptide microarray binding signal,"[2]; peptide modifications: H3R8cit H3K9me3, binder concentration: 100 nM",0.055 ± 0.0029
same,peptide microarray binding signal,[3]; [12],0.0234 ± 0.008
same,peptide microarray binding signal,[3]; [13],0.0152 ± 0.0012
same,peptide microarray binding signal,[4]; [12],0.331 ± 0.019
same,peptide microarray binding signal,[4]; [13],0.296 ± 0.055
